Consider 7 molecules from PubChem BioAssay.

The nature of test [1]: galactose survival enhancers in mitochondrial complex I cybrids – cell-based, galactose medium, ATP luminescence, primary screen (AID 1645843).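 Also: positive z means more ATP and so rescue of galactose-driven cybrid death.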 Particulars: complex I mutant cybrid cells, 72 h, stronger effect = higher value.
Test [2] has as its target Mitogen-activated protein kinase 7 (Homo sapiens) (UniProt Q13164). Briefly: Gal4-ERK5 driven luciferase induction – cell-based, HTS, primary screen (AID 1508626;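 active = luciferase signal above three times the same-plate solvent-only control wells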;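 also: luciferase driven by Gal4-ERK5 fusion binding five Gal4 sites before minimal TATA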). Particulars: HeLa Gal4-ERK5 transactivation, 18 h, at 5 µM, stronger effect = higher value.
A short description of test [3]: growth inhibition, single agent or in combination, cell-based, chromothripsis tumors, cisplatin or BGB combos (AID 1671449; in the data active = inhibition above about 80%;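 also: cells exposed for 96 hours; 0% = vehicle DMSO and 100% = killing by high DMSO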). Particulars: LFS_MB_P medulloblastoma cells.
Test [4] is described as follows: growth inhibition, single agent and combos, cell-based, chromothripsis tumors, cisplatin or BGB combos (AID 1671450; in the data active = inhibition above about 80%;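 also: cells exposed to compound for four days; 0% = vehicle DMSO and 100% = cell killing by high DMSO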). The conditions noted are these: HDN33 neuroblastoma cells, stronger effect = higher value.
Test [5] can be described thus: growth inhibition, single agents and combos, ICB984, cell-based, cisplatin or BGB combos, synergistic combos for chromothripsis tumors (AID 1671451; call rule not given here;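 also: cells exposed for 96 hours before readout; 0% = vehicle DMSO and 100% = killing by high DMSO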). Particulars: ICB984 medulloblastoma cells, drug combinations, stronger effect = higher value.
Test [6] in a line: growth inhibition, single agents and combos, LFS_MB_1R, cell-based, cisplatin or BGB combos, synergistic combos for chromothripsis tumors (AID 1671452; in the data active = inhibition above about 80%;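 also: cells exposed for 96 hours before readout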). The conditions noted are these: LFS_MB_1R medulloblastoma cells, stronger effect = higher value.
Test [7] is described as follows: growth inhibition, single agents and combos, HTB85, cell-based, BGB or cisplatin IC20 combos, synergistic combos for chromothripsis tumors (AID 1671453; in the data active = inhibition above about 80%;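 also: cells exposed for 96 hours before readout; 0% = vehicle DMSO and 100% = high DMSO killing control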). The conditions noted are these: HTB85 osteosarcoma cells, drug combinations, stronger effect = higher value.
Test [8] in a line: growth inhibition, single agents and combos, CRL2098, cell-based, BGB or cisplatin IC20 combos, synergistic combos for chromothripsis tumors (AID 1671454; in the data active = inhibition above about 80%;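 also: cells exposed for 96 h before readout; 0% = vehicle DMSO and 100% = killing by high DMSO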). The conditions noted are these: CRL2098 osteosarcoma cells, drug combinations, stronger effect = higher value.
The nature of test [9]: growth inhibition, single agents and combos, HD-MB03, cell-based, BGB or cisplatin IC20 combos, synergistic combos for chromothripsis tumors (AID 1671455; in the data active = inhibition above about 83%;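 also: 0% = vehicle DMSO and 100% = high DMSO as cytotoxic control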). The conditions noted are these: HD-MB03 medulloblastoma cells, stronger effect = higher value.
Test [10] is described as follows: growth inhibition, single agents and combos, UWB1.289, cell-based, BGB or cisplatin combos, synergistic combos for chromothripsis tumors (AID 1671456; in the data active = inhibition above about 80%;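 also: cells exposed to compound for four days; 0% = vehicle DMSO and 100% = killing by high DMSO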). The conditions noted are these: UWB1.289 ovarian carcinoma cells, stronger effect = higher value.
A short description of test [11]: growth inhibition, single agents and combos, LFS_MB_2R, cell-based, cisplatin combos, synergistic combos for chromothripsis tumors (AID 1671457; in the data active = inhibition above about 80%;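 also: cells exposed to compound for four days before readout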). The conditions noted are these: LFS_MB_2R medulloblastoma cells, stronger effect = higher value.
Test [12] is described as follows: growth inhibition, MDA-MB-436, cell-based, BGB or cisplatin combos, synergistic combos for chromothripsis tumors (AID 1671458; call rule not given here;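 also: cells exposed for 96 hours; 0% = vehicle DMSO and 100% = killing by high DMSO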). The conditions noted are these: MDA-MB-436 breast carcinoma growth inhibition, drug combinations, stronger effect = higher value.
Test [13] can be described thus: UWB1.289_BRCA1 ovarian cancer growth, cell-based, BGB or cisplatin combinations (AID 1671459; in the data active = inhibition above about 80%). Particulars: UWB1.289 BRCA1 ovarian carcinoma, drug combinations, stronger effect = higher value.
The nature of test [14]: drug combination toxicity in non-malignant astrocytes – cell-based, BGB or cisplatin IC20 combos, cytotoxicity control for chromothriptic childhood tumor combination screen (AID 1671460; in the data active = inhibition above about 80%;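 also: cells exposed to compounds for 96 hours before viability readout; 0% = vehicle and 100% = killing control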). Particulars: Human astrocytes, viability inhibition, drug combinations, at 0.5 µM, stronger effect = higher value.
A short description of test [15]: BT084 cell growth, single and combined drugs, ICGC_MB145, cisplatin and BGB IC40 combos (AID 1671461; in the data active = inhibition above about 80%;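 also: cells exposed to drugs for 96 hours; 0% = vehicle DMSO and 100% = high DMSO full killing control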). Particulars: BT084 medulloblastoma cells, drug combinations, stronger effect = higher value.
Test [16] is described as follows: RCMB18 cell growth, single agent and combined, cisplatin and BGB IC40 combos (AID 1671462; in the data active = inhibition above about 80%;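 also: cells exposed to compound for four days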). The conditions noted are these: RCMB18 medulloblastoma cells, stronger effect = higher value.
Test [17] is described as follows: CRL1545 cell growth, single agent and combined, cisplatin and BGB IC20 combos (AID 1671464; in the data active = inhibition above about 80%;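 also: cells exposed to compound for 96 hours before readout; 0% = vehicle DMSO and 100% = high DMSO killing control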). The conditions noted are these: CRL1545 osteosarcoma cells, stronger effect = higher value.
Where [18] appears, read: measured here: combination with BGB IC40, at 0.05 µM.
The mark [19] stands for this setting: measured here: with BGB IC20 combination, at 0.5 µM.
Where [20] appears, read: measured here: with cisplatin IC20 combination, at 0.5 µM.
The mark [21] stands for this setting: measured here: combination with cisplatin, at 0.5 µM.
[22] abbreviates: measured here: combination with cisplatin, at 5 µM.

Several values for one entry are separate records, joined by “and”; a condition that tells them apart may be missing. Identical values can stand only once. Activity calls are given as the source filed them.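 The calls were made as follows, unless noted: active = z-score of at least 1.8 in each of two replicates, scored against plate mean and spread of sample wells; inactive = the rest.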

Sequence of Mitogen-activated protein kinase 7 (Homo sapiens) (Q13164 whole entry, looked up, the tested form may be a part): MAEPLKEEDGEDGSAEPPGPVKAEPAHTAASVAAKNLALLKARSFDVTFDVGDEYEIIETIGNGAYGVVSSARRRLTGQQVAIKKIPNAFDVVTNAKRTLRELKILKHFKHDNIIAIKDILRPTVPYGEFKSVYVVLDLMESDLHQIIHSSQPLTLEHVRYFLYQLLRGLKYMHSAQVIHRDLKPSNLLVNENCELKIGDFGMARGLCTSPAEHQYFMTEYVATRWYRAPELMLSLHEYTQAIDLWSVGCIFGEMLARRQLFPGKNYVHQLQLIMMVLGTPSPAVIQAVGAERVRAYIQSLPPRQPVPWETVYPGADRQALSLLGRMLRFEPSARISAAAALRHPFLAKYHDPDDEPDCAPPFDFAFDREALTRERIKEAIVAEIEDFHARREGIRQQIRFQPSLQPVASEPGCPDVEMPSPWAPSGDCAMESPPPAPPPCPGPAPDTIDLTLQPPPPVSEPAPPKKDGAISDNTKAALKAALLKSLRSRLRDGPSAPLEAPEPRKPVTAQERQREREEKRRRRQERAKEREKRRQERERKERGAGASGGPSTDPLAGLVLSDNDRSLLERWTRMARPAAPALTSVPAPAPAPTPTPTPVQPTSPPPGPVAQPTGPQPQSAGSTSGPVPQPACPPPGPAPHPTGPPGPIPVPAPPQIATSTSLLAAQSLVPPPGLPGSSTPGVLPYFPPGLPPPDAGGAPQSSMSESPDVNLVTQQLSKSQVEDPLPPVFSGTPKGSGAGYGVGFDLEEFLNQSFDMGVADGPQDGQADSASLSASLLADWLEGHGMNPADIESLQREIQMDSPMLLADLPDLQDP

Consider `O=c1c(-c2ccccc2)c1-c1ccccc1`, for which the z-score in test [1] is -1.44 (inactive).

For the molecule `NC(=O)c1ncn([C@@H]2O[C@H](CO)[C@@H](O)[C@H]2O)c1O`, the z-score in test [1] was 0.59 (inactive).

On to `COc1cc2c(cc1OC)-c1cc(=Nc3c(C)cc(C)cc3C)n(C)c(=O)n1CC2`, for which the z-score in [1] was -0.95 (inactive) and -0.575 (inactive) and 0.465 (inactive).

In the case of `CNCCCCOc1ccccc1Cc1ccccc1`, the z-score in [1] is -1.31 (inactive) and -0.275 (inactive).

For the molecule `CC(=O)Nc1ccc(OCC(O)CNC(C)C)cc1` (configuration not stated), the luciferase signal in test [2] was 24 AU (inactive). In addition, the z-score in test [1] was 0.68 (inactive).

Turning to `COc1cc(-c2ccc(=O)[nH]n2)ccc1OC(F)F`, the z-score in test [1] is 0.03 (inactive) and -0.045 (inactive) and 0.53 (inactive).

Broadly, the inhibition is the change of the read-out against control, counted positive when it falls. Regarding `O=c1c(O)c(-c2ccc(O)c(O)c2)oc2cc(O)cc(O)c12`, the luciferase signal in [2] was 72 AU (inactive). The z-score in test [1] is -0.695 (inactive) and -0.855 (inactive). Further, the inhibition in [3] (at 0.5 µM, stronger effect = higher value) is -5.93% (inactive); in test [3] (measured here: combination with BGB IC20, at 0.005 µM) it was 17%; in test [3] (measured here: combination with BGB IC40, at 0.005 µM) it was 13.5%; in [3] (setting [18]), 25.1%; in test [3] (measured here: combination with cisplatin, at 0.5 µM, stronger effect = higher value), -24.2%; in test [3] (measured here: combination with cisplatin, at 5 µM, stronger effect = higher value), 20.2%. Besides, the inhibition in test [4] (BGB combo, at 5 µM) is -9.66%; in test [4] (at 0.5 µM), -7.52% (inactive); in [4] (cisplatin combo, at 5 µM) it was 10.5%; in test [4] (setting [19]), -21.2%; in test [4] (setting [20]), 12.4%; in [4] (single agent, at 5 µM), -15.2%. The inhibition in [5] (BGB IC20 combo, at 0.005 µM) is 14%; in test [5] (BGB IC40 combo, at 0.005 µM) it was -3.66%; in [5] (BGB IC40 combo, at 0.05 µM) it was -21.1%; in [5] (at 0.5 µM) it was 2.09% (inactive); in test [5] (cisplatin combo, at 0.05 µM) it was -21.1%; in [5] (cisplatin combo, at 0.5 µM), -0.46%. Further, the inhibition was -2.17% in test [5] (cisplatin combo, at 5 µM); 2.61% in [5] (measured here: 5 uM single agent, at 5 µM); -24.6% (inactive) in [6] (at 0.5 µM); 7.65% in test [6] (setting [18]); -39% in test [6] (setting [21]); -2.19% in test [6] (setting [22]). Besides, the inhibition in test [7] (at 0.5 µM) was -16.3% (inactive); in test [7] (measured here: with BGB IC20, at 0.5 µM) it was -21.8%; in test [7] (measured here: with BGB IC20, at 5 µM), -1.29%; in test [7] (measured here: with cisplatin IC20, at 0.5 µM), -33.8%; in [7] (measured here: with cisplatin IC20, at 5 µM) it was -25%; in test [7] (single agent, at 5 µM), -18.2%. Further, the inhibition in [8] (at 0.5 µM) is -28.1% (inactive); in test [8] (measured here: combination with BGB at IC20, at 0.5 µM), -37.5%; in test [8] (measured here: combination with cisplatin at IC20, at 0.5 µM) it was -36.5%; in test [9] (at 0.5 µM), -8.42% (inactive); in test [9] (measured here: combo with BGB at IC20, at 0.5 µM) it was -5.54%; in [9] (measured here: combo with cisplatin at IC20, at 0.5 µM) it was -14%. Further, the inhibition in test [10] (at 0.5 µM) was -3.55% (inactive); in test [10] (measured here: inhibition with BGB combination, at 0.05 µM), -4.11%; in [10] (measured here: inhibition with cisplatin combination, at 0.05 µM) it was -12.6%; in [11] (at 0.5 µM), 0.78% (inactive); in [11] (setting [21]), 12%; in test [11] (setting [22]), 15.1%. For the same molecule, the inhibition in [12] (at 0.5 µM) was 0.09% (inactive); in [12] (measured here: BGB combination, at 0.5 µM), -0.722%; in test [12] (measured here: BGB combination, at 5 µM), 15.2%; in test [12] (measured here: cisplatin combination, at 0.5 µM), -5.24%; in test [12] (measured here: cisplatin combination, at 5 µM), 12.3%; in [13] (BGB combination, concentration series, at 5 µM) it was 2.88%. Further, the inhibition in test [13] (at 0.5 µM) was -10.1% (inactive); in test [13] (cisplatin combination, concentration series, at 5 µM), 11.4%; in [14], -9.12% (inactive); in test [14] (measured here: combo with BGB IC20) it was -6.54%; in [14] (measured here: combo with cisplatin IC20), -19%; in test [15] (at 0.5 µM) it was 11.1% (inactive). Further, the inhibition in test [15] (cisplatin combination, at 0.5 µM) was -4.44%; in [15] (cisplatin combination, at 5 µM) it was -18.7%; in test [15] (measured here: BGB IC40 combination 0.05 uM, at 0.05 µM) it was 37.6%; in test [15] (single agent, at 5 µM), -1.38%; in test [16] (at 0.5 µM) it was 8.96% (inactive); in test [16] (cisplatin combo, at 5 µM), -16.5%. Besides, the inhibition in test [16] (measured here: BGB IC40 combination, at 0.05 µM) was 7.33%; in test [16] (setting [21]), 6.44%; in [16] (single agent, at 5 µM) it was 2.31%; in test [17] (at 0.5 µM), -39.9% (inactive); in test [17] (setting [19]), -11.9%; in test [17] (setting [20]) it was -53.9%. Further, the inhibition in test [17] (single agent, at 0.05 µM) was 57.4%; in test [17] (single agent, at 5 µM) it was 8.34%.
